Data published in PubChem BioAssay AID1159580 (chemical genetic matrix, 2015).
“And” between values parts separate entries of the source, which are not always exact repeats. Identical values can stand only once. Screen size: about 5,500 compounds; about 2,000 (36%) were called active. Another 18% or so got no clear call; they are omitted. No stated cut-off is given here; in the data, active means normalized growth mostly below about 0.91 (no sharp cut-off); inconclusive means no clear call, values can overlap the other calls; inactive means mostly above about 0.92. Some of the results follow.

Experiment: chemical genetic growth profiling, strain panel (AID 1159580);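 further: tested at 20 µM; growth read once vehicle control cultures reached saturation at 30 °C; 1 = growth at the plate median or of vehicle wells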
Conditions: S. cerevisiae deletion strains, growth OD

Measured: normalized growth

O=C(C1CCCCC1)N1CC(=O)N2CCc3ccccc3C2C1 (stereo not drawn)
inactive: locus YAL021C, strain ccr4, stronger effect = lower value 0.999 | locus YAL026C, strain drs2, stronger effect = lower value 1 | locus YAL030W, strain snc1, stronger effect = lower value 1.01 | locus YAL040C, strain CLN3, stronger effect = lower value 1.05 | locus YBL061C, strain skt5, stronger effect = lower value 1.01 | locus YBR009C, strain hhf1, stronger effect = lower value 1.01 | locus YBR021W, strain FUR4, stronger effect = lower value 0.993 | locus YBR023C, strain chs3, stronger effect = lower value 1.02 | locus YBR171W, strain sec66, stronger effect = lower value 1.01 | locus YBR229C, strain ROT2, stronger effect = lower value 1 | locus YBR231C, strain swc5, stronger effect = lower value 0.983 | locus YBR279W, strain paf1, stronger effect = lower value 1.01 | locus YCL011C, strain gbp2, stronger effect = lower value 1.03 | locus YCL016C, strain dcc1, stronger effect = lower value 1.04 | locus YCL029C, strain bik1, stronger effect = lower value 1.01 | locus YCL061C, strain MRC1 (second series), stronger effect = lower value 1 | locus YCL061C, strain MRC1, stronger effect = lower value 1.01 | locus YCL069W, strain vba3, stronger effect = lower value 1.01 | locus YCR088W, strain abp1, stronger effect = lower value 1.01 | locus YDL005C, strain med2, stronger effect = lower value 1.01 | locus YDL035C, strain GPR1, stronger effect = lower value 1 | locus YDL040C, strain nat1, stronger effect = lower value 0.992 | locus YDL074C, strain BRE1, stronger effect = lower value 1.01 | locus YDL101C, strain DUN1, stronger effect = lower value 1.01 | locus YDL134C, strain PPH21, stronger effect = lower value 1 | locus YDL185W, strain tfp1, stronger effect = lower value 1.01 | locus YDL192W, strain arf1, stronger effect = lower value 1.01 | locus YDR001C, strain nth1, stronger effect = lower value 1 | locus YDR069C, strain doa4, stronger effect = lower value 0.978 | locus YDR101C, strain arx1, stronger effect = lower value 1.03 | locus YDR137W, strain rgp1, stronger effect = lower value 1.03 | locus YDR159W, strain sac3, stronger effect = lower value 0.976 | locus YDR162C, strain NBP2, stronger effect = lower value 1 | locus YDR195W, strain ref2 0.981 | locus YDR297W, strain sur2, stronger effect = lower value 1.01 | locus YDR318W, strain mcm21, stronger effect = lower value 1.02 | locus YDR334W, strain swr1, stronger effect = lower value 1.01 | locus YDR335W, strain msn5, stronger effect = lower value 0.999 | locus YDR363W, strain ESC2, stronger effect = lower value 1.04 | locus YDR388W, stronger effect = lower value 1.01 | locus YDR392W, strain spt3, stronger effect = lower value 0.862 | locus YDR502C, strain sam2, stronger effect = lower value 1.01 | locus YEL003W, strain gim4, stronger effect = lower value 0.995 | locus YEL037C, strain rad23, stronger effect = lower value 0.999 | locus YEL061C, strain CIN8 (second series), stronger effect = lower value 1 | locus YEL061C, strain CIN8, stronger effect = lower value 1 | locus YER002W, strain NOP16, stronger effect = lower value 1.01 | locus YER015W, strain faa2, stronger effect = lower value 1 | locus YER016W, strain bim1, stronger effect = lower value 0.989 | locus YER110C, stronger effect = lower value 1.02 | locus YER111C, strain swi4, stronger effect = lower value 1 | locus YER155C, strain BEM2 (second series), stronger effect = lower value 0.913 | locus YER155C, strain BEM2, stronger effect = lower value 1 | locus YER167W, strain BCK2, stronger effect = lower value 1 | locus YFR010W, strain ubp6, stronger effect = lower value 1.01 | locus YGL078C, strain dbp3, stronger effect = lower value 1.01 | locus YGL086W, strain mad1, stronger effect = lower value 1.01 | locus YGL167C, strain pmr1, stronger effect = lower value 1.01 | locus YGL173C, strain kem1, stronger effect = lower value 1 | locus YGL227W, strain vid30, stronger effect = lower value 1.01 | locus YGL240W, strain doc1, stronger effect = lower value 0.978 | locus YGL248W, strain PDE1, stronger effect = lower value 1.01 | locus YGL253W, strain hxk2, stronger effect = lower value 0.982 | locus YGR078C, strain PAC10, stronger effect = lower value 1 and 1.01 | locus YGR135W, strain pre9, stronger effect = lower value 0.998 | locus YGR252W, strain gcn5, stronger effect = lower value 0.953 | locus YHR013C, strain ard1, stronger effect = lower value 0.988 | locus YHR027C, strain rpn1, stronger effect = lower value 1.01 | locus YHR030C, strain SLT2, stronger effect = lower value 1 and 1.01 | locus YHR079C, strain IRE1 (second series), stronger effect = lower value 1.01 | locus YHR079C, strain IRE1, stronger effect = lower value 1.01 | locus YHR094C, strain hxt1, stronger effect = lower value 1.01 | locus YHR129C, strain ARP1, stronger effect = lower value 0.992 | locus YHR142W, strain chs7, stronger effect = lower value 1 | locus YHR200W, strain rpn10, stronger effect = lower value 1.01 | locus YIL066C, strain RNR3, stronger effect = lower value 1.01 | locus YIL073C, strain SPO22, stronger effect = lower value 1.01 | locus YIL125W, strain kgd1, stronger effect = lower value 1.01 | locus YIR030C, strain dcg1, stronger effect = lower value 1.01 | locus YJL092W, strain hpr5, stronger effect = lower value 1 | locus YJL095W, strain BCK1 (second series), stronger effect = lower value 1.01 | locus YJL095W, strain BCK1, stronger effect = lower value 0.974 and 1.03 | locus YJL115W, strain asf1, stronger effect = lower value 1.01 | locus YJL129C, strain trk1, stronger effect = lower value 0.997 | locus YJL134W, strain LCB3, stronger effect = lower value 1 | locus YJL154C, strain vps35, stronger effect = lower value 1 | locus YJL164C, strain tpk1, stronger effect = lower value 1.02 | locus YJL166W, strain qcr8, stronger effect = lower value 1.02 | locus YJL168C, strain set2, stronger effect = lower value 1.01 | locus YJL187C, strain SWE1 (second series), stronger effect = lower value 1.01 | locus YJL187C, strain SWE1, stronger effect = lower value 1.01 | locus YJR043C, strain POL32, stronger effect = lower value 1.01 | locus YJR066W, strain TOR1, stronger effect = lower value 0.939
